Measured values from PubChem BioAssay (Tox21).
Results filed as inconclusive are left out. Where a call stands in place of a potency, no number is given. Activity calls are given as the source filed them. The call rests on the fitted dose curve.

experiment: p53 small molecule agonists, cell-based qHTS assay with human liver microsomes (AID 1963577); details: HCT-116 p53RE-bla with human liver microsomes, ratio, 16 h; series mostly up to 66 µM;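 further: p53 response element beta-lactamase reporter cells with liver microsomes plus NADPH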
From the text: National Center for Advancing Translational Sciences [NCATS]
Division of Preclinical Innovation [DPI]
U.S. Environmental Protection Agency [EPA]
National Institutes of Environmental Health Sciences [NIEHS]
National Toxicology Program [NTP]
U.S. Food and Drug Administration [FDA]
p53, a tumor suppressor protein, is activated following cellular insult, including DNA damage and other cellular stresses. The activation of p53 regulates cell fate by inducing DNA repair, cell cycle arrest, apoptosis, or cellular senescence. The activation of p53, therefore, is a good indicator of DNA damage and other cellular stresses. […] The activation of the reporter gene under culture conditions can be detected by fluorescence intensity.
Tox21 Assay Protocol Summary:
The p53RE-bla cells were dispensed at 4,000cells/3ul/well in 1536-well black-clear bottom plates. After the assay plates were incubated at 37 C, 5% CO2 incubator for 5 hours, 23 nL of compounds dissolved in DMSO, positive controls or DMSO only was transferred to the assay plate. Following compound addition, 3 uL of human liver microsomes (XenoTech, Kansas City, KS) at final concentration of 0.5 mg/mL and 1uL of Beta-Nicotinamide adenine dinucleotide 2-phosphate (NADPH) at final concentration of 0.5 mg/mL were transferred to the assay plate. The plates were incubated at 37 C for 16 hours. 1 uL of LiveBLAzer detection mixture was added to each well and the plates were incubated at room temperature in the dark for 2 h.

Structure (SMILES) | Potency
CCCCCCOC(C)=O | inactive
O=C1CCCC1 | inactive
CCCCCCC(C)O (stereo not given) | inactive
C=CCc1ccc(O)c(OC)c1 | inactive
CC(=O)Oc1ccc(C)cc1 | inactive
CCCCC(CC)COC(=O)C(C#N)=C(c1ccccc1)c1ccccc1 (stereo not given) | inactive
C=CCCCCCCCCCC | inactive
COCCOCCOC | inactive
CN(C)CCC(c1ccccc1)c1ccccn1 (stereo not given) | inactive
C=Cc1ccc(C)cc1 | inactive
CCc1ccc(O)cc1 | inactive
c1ccncc1 | inactive
C1CNCCN1 | inactive
CC(=O)Nc1nnc(S(N)(=O)=O)s1 | inactive
c1ccc2cc3ccccc3cc2c1 | inactive
c1ccc2ccccc2c1 | inactive
Nc1cc(Cl)c(-c2cc(Cl)c(N)cc2Cl)cc1Cl | inactive
CCCCCC(=O)O | inactive
COC(=O)C1CCC(C(=O)OC)CC1 (stereo not given) | inactive
CCCCCCCCCCCC[N+](C)(C)C | inactive

Structure (SMILES) | Potency
COC(=O)CC(=O)OC | inactive
COc1ccc(CCC(C)=O)cc1 | inactive
CC1(C)S[C@@H]2[C@H](NC(=O)COc3ccccc3)C(=O)N2[C@H]1C(=O)O | inactive
CC1(C)CC(N)CC(C)(CN)C1 (stereo not given) | inactive
CC/C=C(\C(=O)N[C@@H]1C(=O)N2C(C(=O)OCOC(=O)C(C)(C)C)=C(COC(N)=O)CS[C@H]12)c1csc(N)n1 | inactive
O=C(O)CC(O)C(=O)O (stereo not given) | inactive
C=C(C)C1CC=C(C)C(OC(C)=O)C1 (stereo not given) | inactive
CC12CCC(CC1)C(C)(C)O2 | inactive
CCCCCCCCCCCCCCCC(=O)O | inactive
CCC1(c2ccccc2)C(=O)NCNC1=O | inactive
O=c1c(-c2ccc(O)cc2)coc2cc(O)cc(O)c12 | inactive
CN(C)C(=O)Nc1ccc(Cl)c(Cl)c1 | inactive
CCCCOCCOC(=O)c1ccccc1C(=O)OCCOCCCC | inactive
Cc1cccc2n[nH]nc12 | inactive
CCCCNS(=O)(=O)c1ccccc1 | inactive
c1ccc2c(c1)Cc1ccccc1-2 | inactive
CC(O)CN(CCN(CC(C)O)CC(C)O)CC(C)O (stereo not given) | inactive
c1ccc2c(c1)c1cccc3ccc4cccc2c4c31 | inactive
Cc1ccc(Cl)cc1 | inactive
C/C=C/C(=O)N(CC)c1ccccc1C | inactive
